Data taken from ChEMBL document CHEMBL1157539, “Thousands of chemical starting points for antimalarial lead identification” (Nature, 2010).

Columns and labels:
Format in all cases: functional
Plasmodium falciparum [1] = assay: GSK_TCMDC: Inhibition of Plasmodium falciparum 3D7 in whole red blood cells, using parasite LDH activity as an index of growth. Test compounds present at 2uM
Plasmodium falciparum [2] = assay: GSK_TCMDC: Inhibition of Plasmodium falciparum Dd2 in whole red blood cells, using parasite LDH activity as an index of growth. Test compounds present at 2uM
HepG2 = assay: GSK_TCMDC: Percent inhibition of human HepG2 cell line. Test compounds present at 10uM.

SMILES | Inhibition (Plasmodium falciparum [1]) | Inhibition (Plasmodium falciparum [2]) | Inhibition (HepG2)
COc1ccc(CN2CCC(CNCCc3ccccc3Cl)CC2)cc1.O=C(O)C(F)(F)F | 87% | 17% | 36%
O=C(Nc1ccc(Br)cc1)N(CCN1CCOCC1)CC(O)COc1ccc(Cl)c(F)c1.O=C(O)C(F)(F)F (stereo not given) | 98% | 30% | 3%
O=C(Nc1ccc(OC2CCN(Cc3ccsc3)CC2)c(Cl)c1)c1ccc(F)cc1.O=C(O)C(F)(F)F | 98% | 83% | 31%
CC(C)COc1ccc(Cl)cc1Cc1nc(-c2nc3ccc(N4CCN(C)CC4)nc3[nH]2)cs1.Cl | 99% | 27% | 29%
c1cc2[nH]c(CCc3nc4cc(C5=NC6CCCCC6N5)ccc4[nH]3)nc2cc1C1=NC2CCCCC2N1 (stereo not given) | 93% | 96% | 3%
C[C@H](Cc1ccc(OCCCCCCCOc2ccc(C[C@@H](C)NC[C@H](O)c3cccc(Cl)c3)cc2)cc1)NC[C@H](O)c1cccc(Cl)c1.Cl | 99% | 97% | 99%
CCCCCCCc1c(C)nc2ccccc2c1O | 98% | 96% | 0%
Nc1nc(N)c2c(Cc3ccc(Br)cc3)cccc2n1 | 99% | 20% | 28%
Cc1ccc2c(=O)cc(CCc3cccc(F)c3F)n(CC(=O)N(Cc3ccc(-c4ccc(C(F)(F)F)cc4)cc3)C3CCN(C(C)C)CC3)c2n1.O=C(O)C(O)C(O)C(=O)O | 100% | 49% | 58%
c1ccc(COc2ccccc2COc2ccccc2-c2ccc3cccnc3n2)cc1 | 87% | 95% | 0%
CCCC(CNCc1cccc(I)c1)CNc1cc(=O)c2ccccc2[nH]1 (stereo not given) | 100% | 96% | 0%
CC[C@H](NC(=O)c1ccc(NC(=O)OC(C)(C)C)cc1)C(=O)N[C@@H](CO)C(=O)NCCCCc1ccccc1 | 98% | 94% | 0%
Cc1cccc(CN2CCCN(Cc3ccc(C(=O)Nc4ccc(Cl)cc4)cc3)CC2)c1.O=C(O)C(F)(F)F | 92% | 17% | 54%
Cc1cccc2nc(-c3cccc(-c4ccc(NC(=O)C5CCN(C)CC5)cc4)c3)[nH]c12 | 100% | 100% | 16%
Cc1nc(N/C(N)=N/C(=O)NC2CCCCC2)nc2ccccc12 | 95% | 99% | 21%
CC(=O)Nc1cccc(CN(Cc2ccc(-c3ccc(CNCc4cccnc4)cn3)cc2)C(=O)Cc2cccnc2)c1.O=C(O)C(F)(F)F | 97% | 65% | 0%
Oc1cccc(-c2nc(-c3ccccc3)c(-c3ccc(Oc4ccc(-c5[nH]c(-c6cccc(O)c6)nc5-c5ccccc5)cc4)cc3)[nH]2)c1 | 91% | 96% | 6%
Br.CCCCc1ccc(CCNCCCCCCNCCc2ccc(O)c(O)c2)cc1 | 100% | 0% | 45%
CC1(C)CN(CCC2CCC(NC(=O)/C=C/c3ccccc3F)CC2)Cc2ccc(C#N)cc21.Cl (stereo not given) | 89% | 82% | 0%
CCCN(CC1CC1)c1nc(C)nc2c(-c3ccccc3)cc(C)cc12 | 96% | 78% | 72%

SMILES | Inhibition (Plasmodium falciparum [1]) | Inhibition (Plasmodium falciparum [2]) | Inhibition (HepG2)
CCc1nc2nc(C)cc(Nc3ccc(F)c(Cl)c3)n2n1 | 90% | 77% | 2%
O=C(NCc1cccc2ccccc12)C(c1cc2ccccc2o1)N1CCN(C(c2ccccc2)c2ccccc2)CC1 (stereo not given) | 99% | 90% | 0%
COc1ccc2ncc(F)c(CCN3C4CCC3CC(NCc3cc5c(cn3)OCS5)C4)c2n1.Cl (stereo not given) | 95% | 48% | 15%
COc1ccc2nccc([C@@H](O)CN3CCC(NCC(O)Cc4ccccc4)CC3)c2c1.O=C(O)C(=O)O (stereo not given in full) | 98% | 6% | 5%
CCS(=O)(=O)N1CCN(c2nc(-c3ccccc3)nc(COC)c2Cc2ccccc2F)CC1 | 82% | 34% | 0%
COc1ccc(N(c2nc(-c3cc(Cl)ccc3Cl)cs2)C2CCNC2)cc1.O=C(O)C(F)(F)F (stereo not given) | 95% | 9% | 21%
Nc1ncc(-c2cccc(CCN3CCOCC3)c2)cc1-c1nc2cc(Br)ccc2[nH]1.O=C(O)C(F)(F)F | 100% | 98% | 60%
O=C(NCCCN1CCOCC1)c1csc(Nc2ccc(Cl)c(Cl)c2)n1 | 92% | 23% | 5%
CS(=O)(=O)O.FC(F)(F)COc1ccc2ccccc2c1CNCCCCCCNCc1c(OCC(F)(F)F)ccc2ccccc12 | 100% | 95% | 99%
CCNc1cc(C(=O)N[C@@H](Cc2ccoc2)[C@H](O)CNC(C)CCCC(C)C)cc(N2CCCCS2(=O)=O)c1.Cl (stereo not given in full) | 99% | 68% | 0%
FC(F)(F)c1cccnc1N1CCC(Nc2nc3cc(Cl)ccc3[nH]2)CC1 | 93% | 39% | 32%
CCNc1cc(C(=O)N[C@@H](Cc2ccccc2)[C@H](O)CNCc2ccc3c(c2)OCCO3)cc(N2CCCCS2(=O)=O)c1.O=CO | 95% | 45% | 0%
O=C(Nc1cccc(CN2CCN(C(=O)c3cccc(F)c3)CC2)c1)c1ccco1.O=C(O)C(F)(F)F | 88% | 55% | 7%
CC(=O)c1sc2ccccc2c1O | 91% | 0% | 14%
O=C(Cn1c(CCc2cccc(F)c2F)cc(=O)c2cccnc21)N(CCN1CCCC1)Cc1ccc(-c2ccc(C(F)(F)F)cc2)cc1.O=C(O)C(O)C(O)C(=O)O | 99% | 64% | 48%
Br.Oc1ccc2nc(N3CCNCC3)nc(NCCCc3ccccc3)c2c1 | 100% | 0% | 14%
O=C(CSc1cccc[n+]1[O-])c1ccc(Cc2ncc(C(F)(F)F)cc2Cl)s1 | 99% | 0% | 13%
CN1CCN(CCCN(Cc2ccc(-c3cccc(CNCc4ccc5c(c4)OCO5)c3)cc2)C(=O)Nc2ccccc2)CC1.O=C(O)C(F)(F)F | 100% | 87% | 51%
Cc1cc(-c2nc3ccc(N4CCN(C)CC4)cc3[nH]2)nn1Cc1cc(Cl)ccc1OCC(C)C.Cl | 99% | 67% | 41%
O=C(NC(Nc1ccc([N+](=O)[O-])cc1)C(Cl)(Cl)Cl)c1cccc(Cl)c1 (stereo not given) | 92% | 17% | 0%

SMILES | Inhibition (Plasmodium falciparum [1]) | Inhibition (Plasmodium falciparum [2]) | Inhibition (HepG2)
COc1ccc(-n2nc(C(=O)NCCC3=CCCCC3)c3ccccc3c2=O)cc1 | 94% | 59% | 0%
CC(=O)Nc1nc(C(=O)Nc2ccc(-c3cccc(-c4nc5cc(C(F)(F)F)ccc5[nH]4)c3)cc2)cs1 | 100% | 97% | 79%
COc1ccc2nccc([C@@H](O)CN3CCC(NCc4cc5oc(=O)[nH]c5cc4Cl)CC3)c2c1.O=C(O)C(=O)O | 100% | 91% | 1%
O=C(O)C(F)(F)F.c1cc(CNC2CCN(CC3CCCCC3)CC2)cc(-n2ccnc2)c1 | 100% | 97% | 3%
O=C(C=Cc1ccc(Cl)c(Cl)c1)NCCCCCN1CCC(CCNC(=O)c2cccc3ccccc23)CC1 | 85% | 0% | 17%
Cc1cc(-c2ccc(Cl)cc2)c2c(N)c(C(=O)Nc3ccc(F)cc3)sc2n1 | 97% | 87% | 12%
Cn1nccc1C(=O)NCCNCc1cccc(-c2ccc(-c3nc4cc(C(F)(F)F)ccc4[nH]3)cc2)c1.O=C(O)C(F)(F)F | 100% | 98% | 51%
Cn1nccc1C(=O)NCCNCc1cccc(-c2ccc(-c3nc4ccccc4[nH]3)s2)c1.O=C(O)C(F)(F)F | 100% | 94% | 22%
FC(F)(F)c1ccc2[nH]c(-c3ccc(-c4cccc(CNCc5ccccc5)c4)s3)nc2c1.O=C(O)C(F)(F)F | 100% | 83% | 15%
CC(O)C1CCCCN1C(=O)c1cccc(-c2cccc(-c3nc4cc(F)ccc4[nH]3)c2)c1 (stereo not given) | 100% | 99% | 42%
c1ccc(OCCCCN2CCCCC2)cc1 | 95% | 1% | 2%
CCC[C@@H]([C@@H](CC1CCCCC1)C(=O)N[C@H](C(=O)Nc1ccccn1)[C@H](C)CC)N(O)C=O | 96% | 87% | 24%
CN1CCN(c2ccc(-c3cccc(NC(=O)c4ccc5ccccc5c4)c3)nn2)CC1 | 94% | 26% | 17%
CC[C@H](N/C(=N\c1cccc(Cl)c1Cl)Nc1ccc(C#N)cc1O)c1ccccc1 | 91% | 71% | 0%
CN(C)CCNc1ncnc2c1[nH]c1ccc(Br)cc12 | 100% | 7% | 2%
OC1(c2ccccc2)c2cc(Cl)ccc2OC1c1nc2c(Cl)ccc(Cl)c2o1 (stereo not given) | 98% | 89% | 7%
CN(C)CCOc1cccc(NC(=O)Nc2ccc(-c3ccccc3)cc2)c1.O=C(O)C(F)(F)F | 90% | 16% | 11%
CN1CCN(Cc2cccc(-c3ccc4c(Nc5ccc(F)cc5Cl)ccnc4c3)c2)CC1 | 100% | 100% | 20%
Cc1cccc2nc(-c3ccc(-c4ccc(NC(=O)Nc5ccc(F)c(F)c5F)cc4)cc3)[nH]c12 | 100% | 97% | 51%
N#Cc1cccc(C(=O)Nc2ccc(-c3cccc(CN4CCC(O)CC4)c3)cc2)c1.O=C(O)C(F)(F)F | 100% | 68% | 33%
